# FBW7 activator = human FBW7 E3 ligase activation, primary screen. normalized activity (activation), % at 26.1 µM. Q969H0. AlphaScreen FBW7–phospho-cyclin E peptide binding, activator screen. hit rate 0.13% among 650,000; in the data active = normalized activity above about 1.9%;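 also: purified mutant Fbw7 with reduced substrate affinity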
# Target sequence (Q969H0 whole entry, looked up): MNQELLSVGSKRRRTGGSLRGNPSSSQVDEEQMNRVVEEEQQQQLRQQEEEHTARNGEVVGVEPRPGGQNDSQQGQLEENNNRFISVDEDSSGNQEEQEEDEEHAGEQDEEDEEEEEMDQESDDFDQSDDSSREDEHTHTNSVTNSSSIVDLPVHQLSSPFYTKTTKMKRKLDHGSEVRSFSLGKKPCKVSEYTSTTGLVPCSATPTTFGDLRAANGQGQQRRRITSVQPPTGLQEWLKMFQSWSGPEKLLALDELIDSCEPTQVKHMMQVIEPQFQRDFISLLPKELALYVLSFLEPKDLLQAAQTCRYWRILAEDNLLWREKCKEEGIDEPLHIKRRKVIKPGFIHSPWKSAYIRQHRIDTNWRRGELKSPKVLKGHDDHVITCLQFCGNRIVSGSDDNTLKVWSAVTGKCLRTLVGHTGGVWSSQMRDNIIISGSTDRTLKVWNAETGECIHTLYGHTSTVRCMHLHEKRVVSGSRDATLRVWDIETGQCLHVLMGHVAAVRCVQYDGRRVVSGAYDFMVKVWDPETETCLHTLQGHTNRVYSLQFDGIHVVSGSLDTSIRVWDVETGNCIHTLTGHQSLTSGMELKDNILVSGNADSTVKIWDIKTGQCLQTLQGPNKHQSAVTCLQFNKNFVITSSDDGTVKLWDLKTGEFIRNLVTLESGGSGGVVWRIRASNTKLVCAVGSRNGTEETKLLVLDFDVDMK
# TEAD-YAP block = TEAD-YAP interaction inhibition. hit rate 1.4% among 640,000. inhibition, % at 9.12 µM. HEK-TIYL cells, TEAD-Gal4/YAP UAS-luciferase luminescence. AID 1259422; in the data active = inhibition above about 32%;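 also: 0% = median of test compound wells and 100% = reference inhibitor wells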
# GPR151 ag = activators of human GPR151; Q8TDV0; PathHunter beta-arrestin GPR151 cells, luminescence; activation, % at 11.2 µM; hit rate 1% among 650,000; AID 1508602; in the data active = activation above about 4.9%;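 also: 0% = median of compound wells and 100% = cells with positive control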
# MITF inh = inhibitors of human MITF; inhibition, % at 2.6 µM; AlphaScreen MITF homodimerization, bead proximity signal; hit rate 0.91% among 650,000; AID 1259374; in the data active = inhibition above about 50%;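 also: 0% = vehicle wells with protein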
# Starred values were filed as active, the others as inactive; . = not tested or not shown. Compounds with a hit are over-represented: about 3.4% of the library has one in this group of screens.
SMILES,FBW7 activator,TEAD-YAP block,GPR151 ag,MITF inh
O=C(c1cc2ccccn2n1)N1CCc2ccccc21,0,66*,-5,-7
Cc1ccn2c(N)c(-c3ccccc3)nc2c1,0,-8,-1,16
O=c1cnnc(N/N=C/c2ccccc2O)[nH]1,-1,-3,0,108*
O=C(Nn1c(C2CC2)nc2cc(Cl)ccc2c1=O)c1ccccc1,0,53*,0,2
Cc1ccc(C(NC(=O)C2CCCCC2)c2ccc3cccnc3c2O)cc1 (stereo not given),0,34*,2,30
CCCCNCc1ccc(OCC(O)CN2CCc3ccccc3C2)cc1 (stereo not given),0,11,1,-2
CCN(CC)C(=O)C1CCCN1S(=O)(=O)c1cccc2nsnc12 (stereo not given),0,-1,2,11
CCOC(=O)c1c(C)oc2ccc(N(C(=O)c3ccncc3)S(=O)(=O)c3ccc(C)cc3)cc12,0,48*,1,-2
CCc1ccc2sc(N3CCC(C(=O)NC4CCCC4)CC3)nc2c1,0,65*,3,-4
O=C(Nc1cc(-c2ccccc2OCc2ccccc2)ccn1)C1CCOC1 (stereo not given),0,89*,0,11
O=c1c2c3c(sc2n2cnnc2n1Cc1ccccc1)CCCC3,1.9*,-5,0,18
CCCOc1ccc(/C=N/NC(=O)c2n[nH]c(=O)c3ccccc23)cc1OC,0,-6,-2,2
CN1CCN(CC(=O)N/N=C\c2ccsc2)CC1,0,1,1,26
COc1ccc(N2C(N)=C(C#N)C(c3cc(OC)c(OC)c(OC)c3)C3=C2CCCC3=O)cc1 (stereo not given),0,54*,1,8
CCCc1sc(NC(=O)c2ccc(C)cc2)c(C(=O)O)c1C,1,52*,-1,14
Cc1ccc(CN(C(=O)c2ccccc2)C2CCS(=O)(=O)C2)o1 (stereo not given),0,-8,0,6
CCOC(=O)c1c(-c2ccc(OC)c(OC)c2)csc1NC(=O)CN1CCCC1,0,5,1,-12
CC(=O)Nc1ccc2nc(NC(=O)C3CCCCC3)sc2c1,0,1,1,13
Cc1nc(-c2ccccn2)cc(N2CCCCC2)n1,-1,40*,0,-5
CCCCN1/C(=C/c2ccc3ccccc3[n+]2CC)Sc2ccccc21,-1,92*,4,5
CC(=O)c1ccc(NC(=S)Nc2ccc(S(N)(=O)=O)cc2)cc1,0,3,-1,-4
COc1ccc(C2Oc3c(OC)cccc3C3CC(c4ccc(C)o4)=NN32)cc1 (stereo not given),0,40*,1,11
COc1cc(SC)ccc1C(=O)N1CCN(c2ccccc2OC)CC1,1,56*,0,18
CNC(=O)n1c(SCC(=O)N(C)C)nc2ccccc21,0,-8,-2,17
O=c1c2ccccc2nc2c3ccccc3c(NCCN3CCOCC3)nn12,0,74*,1,-5
SMILES,FBW7 activator,TEAD-YAP block,GPR151 ag,MITF inh
COc1cc(Nc2nc(Nc3cccnc3)nc3c2ncn3-c2ccsc2)cc(OC)c1OC,0,25,-1,-1
Cc1nc(C(C)NC2CCN(c3ccc(C(=O)NC4CCCC4)cc3)CC2)cs1 (stereo not given),0,-4,-1,1
O=C(c1nn2c(C(F)(F)F)cc(-c3cccs3)nc2c1Br)N(Cc1ccccc1)Cc1ccccc1,0,2,1,-3
CC(=O)NNC(=O)c1cc([N+](=O)[O-])cc([N+](=O)[O-])c1,0,-7,0,-15
O=C(Nc1ccc(O)cc1)c1ccc([N+](=O)[O-])cc1,0,55*,1,11
OC1CCCN(c2ncn(-c3ccc(Nc4nccc(-c5cccc(N6CCOCC6)c5)n4)cc3)n2)C1 (stereo not given),1,83*,0,-10
COCCCNC(=O)CCNC(=O)Cn1ccc2ccccc2c1=O,0,3,-1,13
Cc1ccc2nc(-c3ccccc3)[nH]c2c1,0,51*,-11,-1
CCC(=O)N1CCCC(c2nnc(-c3ccccc3F)s2)C1 (stereo not given),0,74*,-6,6
CCC12CN3CC(CC)(CN(C1)C3c1ccccc1)C2=O (stereo not given),1,8,-1,5
Cc1ccc(C2CC(=O)C=C(O)C2)cc1 (stereo not given),0,-1,-1,-3
CCCOC(=O)c1ccc(Br)c([N+](=O)[O-])c1,0,8,1,-1
O=S(=O)(NCC1CCCO1)c1ccc(Cc2ccc(S(=O)(=O)NCC3CCCO3)cc2)cc1 (stereo not given),0,43*,-1,3
Cn1cnnc1SCC(=O)c1ccc(Br)cc1,0,6,0,6
Cc1nn(C)c(C)c1-c1nc(NCCc2ccc(O)cc2)c2ncn(-c3ccsc3)c2n1,0,56*,2,20
O=C1COc2cc(S(=O)(=O)Nc3cc(C(F)(F)F)cc(C(F)(F)F)c3)ccc2N1,7.8*,5,0,-13
COc1ccc2nc(N3CCCC3C(=O)NCC(F)(F)F)nc(C)c2c1 (stereo not given),0,1,2,-2
Cc1oc2cc(O)cc(O)c2c(=O)c1-c1ccc2c(c1)OCCCO2,0,43*,0,7
Cc1ccc(Cc2cnc(NC(=O)CCCOc3ccc(Cl)cc3)s2)cc1,0,7,0,11
CCOC(=O)c1c(C)oc2ccc(N(C(=O)c3ccncc3)S(=O)(=O)c3ccccc3)cc12,0,8,1,7
CC(NC(=O)C1CC(Cc2cccc(F)c2)=NO1)c1ccccc1Cl (stereo not given),0,-55,0,5
C/C(CC(=O)Nc1cccc(C)c1)=N/NC(=O)COc1ccc(C)cc1Br,0,-14,0,-4
N/C(=N\N=C/c1ccc(O)cc1O)c1ccccn1,-1,84*,-5,20
CCc1c(C)nc(NC2CCN(C(=O)C3(c4ccc(OC)cc4)CC3)CC2)[nH]c1=O,0,6,0,-3
CC1(Cc2ccc(C(F)(F)F)o2)C(=O)Nc2ccc(-c3cccnc3)cc21 (stereo not given),1,40*,1,2
SMILES,FBW7 activator,TEAD-YAP block,GPR151 ag,MITF inh
COc1ccccc1-n1c(CNC(=O)COc2ccccc2)nnc1SCC(=O)N1N=C(c2cccs2)CC1c1ccc(C)cc1 (stereo not given),0,41*,0,0
CCCSc1ncc(Cl)c(C(=O)NCc2ccccc2)n1,1,4,-1,20
CCN1C(=O)N[C@H](c2ccc(Br)cc2)C(C(=O)OC)=C1C,0,.,0,19
Nc1ncc(-c2cccc(F)c2)nc1NCc1ccncc1,1.9*,-8,-2,12
O=C1NCCN(CCc2ccccc2)C1CC(=O)N1CCCCO1 (stereo not given),0,0,-1,0
Cc1ccc(NC2C=CS(=O)(=O)C2)cc1C (stereo not given),0,33*,-3,7
Cc1ncn(-c2ccc(Nc3ncc4cccc(-c5cn[nH]c5C)c4n3)cc2)n1,0,45*,1,19

# Bioassay records (PubChem BioAssay)
